A short description of test [1]: Immunotoxin (HA22) sensitization/mitigation study. Vehicle arm (PBS) (AID 1159510). Also: potency is read from the fitted curve at half-maximal effect.
Test [2] in a line: Immunotoxin (SS1P) sensitization/mitigation study. Vehicle arm (DMEM) (AID 1159513). Also: potency is read from the fitted curve at half-maximal effect.
The nature of test [3]: Identifying Small Molecule Inhibitors of Pancreatic Cancer Stem Cells (Panc1, Spheroid) (AID 1259359; active = well fitted curve in the direction sought with a large enough effect; an effect the other way counts as inactive or inconclusive;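 also: potency is read from the fitted curve at half-maximal effect; compound exposure lasted 48 h before reading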). The settings on record: Panc1 spheroid cancer stem cell viability. In a few lines:
(§1)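 Endpoint: ATP-based luminescence, 48 h drug exposure. Bortezomib at 9.2 uM final as full-kill control; DMSO vehicle as negative control; activity normalized between vehicle and cell-free wells.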

Test [4] in a line: Identifying Small Molecule Inhibitors of Pancreatic Cancer Stem Cells (SN12C, Spheroid) (AID 1259360; active = well fitted curve in the direction sought with a large enough effect; an effect the other way counts as inactive or inconclusive; also: potency is read from the fitted curve at half-maximal effect). Particulars: Potency: SN12C spheroid viability. In a few lines: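 Viability is scored by CellTiter-Glo luminescence 48 h after dosing, expressed as percent activity against vehicle and no-cell references. Spheroid formats rely on cells cultured 14 days in stem cell media beforehand.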

A short description of test [5]: Identifying Small Molecule Inhibitors of Pancreatic Cancer Stem Cells (A278, Adherent) (AID 1259361; active = well fitted curve in the direction sought with a large enough effect; an effect the other way counts as inactive or inconclusive;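 also: viability read after 48 h compound exposure; nearly all actives have a fitted effect of over 35% in size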). In a few lines: (§2)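 Pre-formed 14-day tumor spheroids or adherent cells dosed and incubated 48 h, 37C, 5% CO2. Viability assessed by CellTiter-Glo.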
A short description of test [6]: High-throughput drug toxicity screening in the BPDCN cell line Cal-1 (AID 1224825). Particulars: Cal-1 BPDCN cell viability, qHTS; at 45.8 µM (top of the series). In short, it runs like this: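 Percent activity derived from CellTiter-Glo luminescence, scaling DMSO to 100% and 9.2 uM final bortezomib to 0%. BPDCN Cal-1 cells (500/well, RPMI plus 10% FBS) incubated with compounds 48 hours at 37C before reading.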
For orientation: qHTS replaces the single test concentration by a dilution series.

The nature of test [7]: qHTS assay for measurement of the activity of small molecule inhibitors on Zika virus induced Caspase-3 activity in human iPSC derived neural progenitor cells (hNPCs) (AID 1224857; active = well fitted curve in the direction sought with a large enough effect; an effect the other way counts as inactive or inconclusive; also: % of control where 0% means no effect; nearly all actives have a fitted effect of over 65% in size). In a few lines:
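Quantitative HTS format: human iPSC neural progenitors, 1 h compound pretreatment, ZIKV 2 FFU/cell for 6 h at 37 C. Percent inhibition derived from luminescent caspase-3/7 signal between uninfected and infected controls.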

The nature of test [8]: qHTS assay for measurement of the activity of small molecule inhibitors on Zika virus induced Caspase-3 activity in human astrocytoma cells (AID 1224859; active = well fitted curve in the direction sought with a large enough effect; an effect the other way counts as inactive or inconclusive;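 also: plate controls were ZIKV-infected untreated cells for no effect and uninfected cells for full effect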). In a few lines:
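Readout is luminescence from Caspase-Glo 3/7 added after a 6 h ZIKV infection (2 FFU/cell) of compound-pretreated (1 h) SNB-19 cells; data expressed as % inhibition versus uninfected and infected wells.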

Test [9] in a line: qHTS Screen of the MIPE 4.0 Collection Against Ewings Sarcoma (RDES) (AID 1259252; active = well fitted curve in the direction sought with a large enough effect; an effect the other way counts as inactive or inconclusive; also: potency is read from the fitted curve at half-maximal effect; nearly all actives have a fitted effect of over 35% in size). In short, it runs like this: (§3)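 Cells plated in serum-containing RPMI (5% FBS) and treated with compound dilutions for 48 h. Readout luminescent viability; normalization relied on vehicle (no inhibition) and media-only columns (full inhibition).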
Test [10] can be described thus: qHTS Screen of the MIPE 4.0 Collection Against Ewings Sarcoma (TC71) (AID 1259253; active = well fitted curve in the direction sought with a large enough effect; an effect the other way counts as inactive or inconclusive; also: potency is read from the fitted curve at half-maximal effect; nearly all actives have a fitted effect of over 40% in size). In a few lines: as §3
The nature of test [11]: qHTS Screen of the MIPE 4.0 Collection Against Ewings Sarcoma (EW8) (AID 1259255; active = well fitted curve in the direction sought with a large enough effect; an effect the other way counts as inactive or inconclusive; also: potency is read from the fitted curve at half-maximal effect; nearly all actives have a fitted effect of over 35% in size). In a few lines: as §3
The nature of test [12]: qHTS Screen of the MIPE 4.0 Collection Against Ewings Sarcoma (TC32) (AID 1259256; active = well fitted curve in the direction sought with a large enough effect; an effect the other way counts as inactive or inconclusive; also: potency is read from the fitted curve at half-maximal effect; nearly all actives have a fitted effect of over 45% in size). In short, it runs like this:
as §3

Test [13] can be described thus: Identifying Small Molecule Inhibitors of Pancreatic Cancer Stem Cells (SN12C, Adherent) (AID 1259358; active = well fitted curve in the direction sought with a large enough effect; an effect the other way counts as inactive or inconclusive;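 also: potency is read from the fitted curve at half-maximal effect; cell survival measured after 48 h of compound exposure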). In a few lines: as §2
Test [14] is described as follows: Identifying Small Molecule Inhibitors of Pancreatic Cancer Stem Cells (Panc1, Adherent) (AID 1259362; active = well fitted curve in the direction sought with a large enough effect; an effect the other way counts as inactive or inconclusive; also: potency is read from the fitted curve at half-maximal effect). The settings on record: Potency: viability. In a few lines: as §1

Inconclusive results are not listed. Calls of active or inactive are those of the source. Unless noted, no rule for the calls is given here.

With `COc1cc2nc(-c3ccc(N4CCN(C)CC4)cc3)nc(NCCN3CCOCC3)c2cc1OC`, the results for the Potency in [1] and in test [2] were 2.35 µM (active) and 18700 nM (active), respectively.
As for `CC(C)[C@]12O[C@H]1[C@@H]1O[C@]13[C@]1(O[C@H]1C[C@H]1C4=C(CC[C@@]13C)C(=O)OC4)[C@@H]2O`, the Potency in test [1] is 0.0042 µM (active); in test [2], 7.4 nM (active); in [3] it was 23.5 nM (active); in [4], 11.8 nM (active). The IC50 (viability decrease) in test [5] is 0.0066 µM (active).
On to `NC(=O)Nc1cc(-c2ccc(CN3CCOCC3)c(F)c2)sc1C(=O)N[C@H]1CCCNC1`, for which the Potency was 0.0418 µM (active) in test [1] and 209 nM (active) in test [2].
With `C[C@@H](Oc1cc(-n2cnc3ccc(CN4CCN(C)CC4)cc32)sc1C(N)=O)c1ccccc1C(F)(F)F`, the Potency in test [1] was 0.0132 µM (active); in [2], 1.9 nM (active).
Take `CN(C)CCCN=c1c2ccccc2n(C)c2[nH]c(=O)n(C)c(=O)c12`: the Potency was 7.43 µM (active) in [1] and 7430 nM (active) in [2].
Turning to `COc1ccc2c(c[n+](C)c3c4cc5c(cc4ccc23)OCO5)c1OC`, the Potency is 1.32 µM (active) in test [1]; 8330 nM (active) in test [2]; 4.69 µM (active) in test [9]; 9.35 µM (active) in test [10]; 7.43 µM (active) in test [11]; 8.33 µM (active) in [12]. Moreover, the Potency was 20.9 µM (active) in [13] and 6.62 µM (active) in test [14]. This molecule also registered a viability (% of control) in test [6] of 3.4%. The Potency result in [7] and in test [8] was “inactive” throughout. Besides, in test [5], the IC50 (viability decrease) was 16.6 µM (active).
On to `CN1CC[C@@H](c2c(O)cc(O)c3c(=O)cc(-c4ccccc4Cl)oc23)[C@@H](O)C1`, for which the Potency in test [1] was 0.0166 µM (active); in [2], 46.9 nM (active).
In the case of `O=S(=O)(N=Cc1c(O)ccc2ccccc12)c1cccs1`, the Potency in test [1] is 16.6 µM (active). Besides, the Potency result in test [2] was “inactive”.
Take `CC(C)(Sc1ccc(CCN(CCCCC2CCCCC2)C(=O)NC2CCCCC2)cc1)C(=O)O`: the Potency entry in [2] is “inactive”.
